# Source: PMC7862700, “An all-to-all approach to the identification of sequence-specific readers for epigenetic DNA modifications on cytosine”
# What was measured:
# Assay in all cases: DAPPL (digital affinity profiling via proximity ligation, sequencing); 10 mM Tris-HCl pH 7.5, 50 mM NaCl, 1 mM DTT, 4% glycerol, room temperature, 30 min; GST-TFs on glutathione beads, 16-mer random dsDNA library, 0.1% formaldehyde crosslink after washing; high values mean tight binding
# Conditions in all cases: protein: recombinant; tags: N-terminal GST; dsDNA, one strand shown
# FLI1 = biological target: T1, FLI1 (Homo sapiens, UniProt Q01543 1-452)
# T1 sequence: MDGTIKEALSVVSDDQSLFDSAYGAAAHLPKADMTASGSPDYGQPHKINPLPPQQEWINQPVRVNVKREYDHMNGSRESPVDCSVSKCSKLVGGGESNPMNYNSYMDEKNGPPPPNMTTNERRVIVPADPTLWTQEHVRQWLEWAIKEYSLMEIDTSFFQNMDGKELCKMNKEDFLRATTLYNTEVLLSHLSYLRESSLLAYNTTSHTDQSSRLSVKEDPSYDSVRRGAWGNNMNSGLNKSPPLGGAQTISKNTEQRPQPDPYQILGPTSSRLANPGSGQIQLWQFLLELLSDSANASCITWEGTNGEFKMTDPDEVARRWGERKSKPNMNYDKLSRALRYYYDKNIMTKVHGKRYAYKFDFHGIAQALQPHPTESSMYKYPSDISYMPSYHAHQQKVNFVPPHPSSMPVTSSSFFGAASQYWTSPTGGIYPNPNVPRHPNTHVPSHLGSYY
# Outline: (§1)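 Binding signal is each hexamer's read frequency for a factor divided by its frequency in the tag-only sample. The factors were GST-fused human transcription factors from yeast, captured on glutathione beads, DNA-barcoded and pooled with that sample. Pools were incubated with 200 nmole of a random double-stranded 16-mer DNA library in Tris/NaCl/DTT/glycerol buffer at room temperature for 30 min, then washed, crosslinked with 0.1% formaldehyde, proximity-ligated with BsaI/T4 ligase (1 h, 37 °C), PCR-amplified and sequenced on an Illumina NextSeq500.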
# ELK1 = biological target: T2, ELK1 (Homo sapiens, UniProt P19419 1-428)
# T2 sequence: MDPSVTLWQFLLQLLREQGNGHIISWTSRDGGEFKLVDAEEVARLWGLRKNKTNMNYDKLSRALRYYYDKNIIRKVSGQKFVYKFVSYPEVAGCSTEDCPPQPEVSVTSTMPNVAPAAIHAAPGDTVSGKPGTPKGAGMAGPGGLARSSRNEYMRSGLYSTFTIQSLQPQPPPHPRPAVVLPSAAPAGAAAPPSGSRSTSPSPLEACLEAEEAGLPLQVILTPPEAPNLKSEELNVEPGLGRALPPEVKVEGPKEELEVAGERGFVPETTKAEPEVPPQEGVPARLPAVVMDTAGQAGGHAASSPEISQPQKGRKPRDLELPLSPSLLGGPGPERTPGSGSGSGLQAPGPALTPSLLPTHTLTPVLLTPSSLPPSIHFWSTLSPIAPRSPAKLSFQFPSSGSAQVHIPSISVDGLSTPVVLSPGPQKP
# Outline: as §1
# GABPA = biological target: T3, GABPA (Homo sapiens, UniProt Q06546 1-454)
# T3 sequence: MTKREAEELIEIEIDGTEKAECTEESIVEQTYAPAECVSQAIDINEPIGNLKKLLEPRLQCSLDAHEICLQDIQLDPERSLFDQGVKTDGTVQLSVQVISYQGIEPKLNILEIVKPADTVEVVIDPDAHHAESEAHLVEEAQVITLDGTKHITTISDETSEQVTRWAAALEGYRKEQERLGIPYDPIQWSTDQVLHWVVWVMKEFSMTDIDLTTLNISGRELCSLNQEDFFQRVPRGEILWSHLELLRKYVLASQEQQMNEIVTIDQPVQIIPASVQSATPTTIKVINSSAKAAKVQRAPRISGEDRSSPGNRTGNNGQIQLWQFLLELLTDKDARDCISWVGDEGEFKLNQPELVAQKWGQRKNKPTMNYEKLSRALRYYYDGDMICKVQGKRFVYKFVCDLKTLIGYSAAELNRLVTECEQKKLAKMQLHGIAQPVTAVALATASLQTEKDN
# Outline: as §1
# ELF1 = ELF1 (Homo sapiens, UniProt P32519 1-619)
# Outline: as §1
# EHF = biological target: T4, EHF (Homo sapiens, UniProt Q9NZC4 1-300)
# T4 sequence: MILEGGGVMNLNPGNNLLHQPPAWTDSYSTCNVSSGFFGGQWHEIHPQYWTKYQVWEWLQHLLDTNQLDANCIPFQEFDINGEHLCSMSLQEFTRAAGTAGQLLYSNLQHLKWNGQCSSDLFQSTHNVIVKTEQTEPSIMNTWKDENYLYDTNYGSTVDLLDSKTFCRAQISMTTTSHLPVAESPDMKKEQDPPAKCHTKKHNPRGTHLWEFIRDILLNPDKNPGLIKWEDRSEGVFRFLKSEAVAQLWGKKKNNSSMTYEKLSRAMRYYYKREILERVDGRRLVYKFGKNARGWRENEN
# Outline: as §1
# SPI1 = SPI1 (Homo sapiens, UniProt P17947 1-270)
# Outline: as §1
# SPIB = SPIB (Homo sapiens, UniProt Q01892 1-262)
# Outline: as §1
# ELK3 = biological target: T5, ELK3 (Homo sapiens, UniProt P41970 1-407)
# T5 sequence: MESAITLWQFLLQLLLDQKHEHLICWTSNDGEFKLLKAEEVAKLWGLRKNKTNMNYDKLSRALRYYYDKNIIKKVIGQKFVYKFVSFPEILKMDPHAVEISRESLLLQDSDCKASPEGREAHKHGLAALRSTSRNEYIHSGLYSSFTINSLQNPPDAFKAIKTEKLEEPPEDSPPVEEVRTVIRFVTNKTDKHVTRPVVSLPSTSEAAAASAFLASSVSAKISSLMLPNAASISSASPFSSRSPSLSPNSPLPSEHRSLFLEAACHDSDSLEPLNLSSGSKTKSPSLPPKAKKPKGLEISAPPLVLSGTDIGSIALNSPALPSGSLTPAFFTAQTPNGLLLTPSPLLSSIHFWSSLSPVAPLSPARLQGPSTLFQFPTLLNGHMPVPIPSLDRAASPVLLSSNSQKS
# Outline: as §1
# SPIC = biological target: T6, SPIC (Homo sapiens, UniProt Q8N5J4 1-248)
# T6 sequence: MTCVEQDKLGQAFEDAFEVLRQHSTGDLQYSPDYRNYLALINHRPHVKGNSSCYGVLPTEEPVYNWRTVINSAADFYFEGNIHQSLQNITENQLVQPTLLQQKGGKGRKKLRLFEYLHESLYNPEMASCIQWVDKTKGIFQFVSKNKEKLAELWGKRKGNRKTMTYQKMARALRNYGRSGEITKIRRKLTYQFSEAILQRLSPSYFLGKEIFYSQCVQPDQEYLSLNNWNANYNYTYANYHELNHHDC
# Outline: as §1
# ELF4 = ELF4 (Homo sapiens, UniProt Q99607 1-663)
# Outline: as §1
# Sequence of ELF1 (P32519 whole entry): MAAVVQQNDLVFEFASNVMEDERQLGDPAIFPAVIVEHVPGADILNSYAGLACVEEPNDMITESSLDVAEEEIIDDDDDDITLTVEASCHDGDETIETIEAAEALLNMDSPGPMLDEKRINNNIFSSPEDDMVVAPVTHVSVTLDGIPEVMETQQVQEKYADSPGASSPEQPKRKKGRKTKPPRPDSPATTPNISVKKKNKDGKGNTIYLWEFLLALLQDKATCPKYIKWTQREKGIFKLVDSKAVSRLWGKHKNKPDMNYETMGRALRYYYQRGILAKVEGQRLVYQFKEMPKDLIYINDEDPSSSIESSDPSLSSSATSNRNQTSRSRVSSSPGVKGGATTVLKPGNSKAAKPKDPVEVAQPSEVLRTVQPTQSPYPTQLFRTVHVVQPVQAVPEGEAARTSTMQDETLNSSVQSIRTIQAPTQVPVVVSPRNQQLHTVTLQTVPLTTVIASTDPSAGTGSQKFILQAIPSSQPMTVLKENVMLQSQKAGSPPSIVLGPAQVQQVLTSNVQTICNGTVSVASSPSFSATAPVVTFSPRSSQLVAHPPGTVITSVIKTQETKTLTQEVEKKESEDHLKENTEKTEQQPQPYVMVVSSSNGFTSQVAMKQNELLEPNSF
# Sequence of SPIB (Q01892 whole entry): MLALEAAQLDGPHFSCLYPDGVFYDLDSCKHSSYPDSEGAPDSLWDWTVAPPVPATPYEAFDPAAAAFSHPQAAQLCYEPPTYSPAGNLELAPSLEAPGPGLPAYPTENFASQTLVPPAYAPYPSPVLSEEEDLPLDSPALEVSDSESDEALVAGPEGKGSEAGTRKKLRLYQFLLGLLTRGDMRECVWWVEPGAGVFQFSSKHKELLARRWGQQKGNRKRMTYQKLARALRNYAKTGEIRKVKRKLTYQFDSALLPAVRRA
# Sequence of ELF4 (Q99607 whole entry): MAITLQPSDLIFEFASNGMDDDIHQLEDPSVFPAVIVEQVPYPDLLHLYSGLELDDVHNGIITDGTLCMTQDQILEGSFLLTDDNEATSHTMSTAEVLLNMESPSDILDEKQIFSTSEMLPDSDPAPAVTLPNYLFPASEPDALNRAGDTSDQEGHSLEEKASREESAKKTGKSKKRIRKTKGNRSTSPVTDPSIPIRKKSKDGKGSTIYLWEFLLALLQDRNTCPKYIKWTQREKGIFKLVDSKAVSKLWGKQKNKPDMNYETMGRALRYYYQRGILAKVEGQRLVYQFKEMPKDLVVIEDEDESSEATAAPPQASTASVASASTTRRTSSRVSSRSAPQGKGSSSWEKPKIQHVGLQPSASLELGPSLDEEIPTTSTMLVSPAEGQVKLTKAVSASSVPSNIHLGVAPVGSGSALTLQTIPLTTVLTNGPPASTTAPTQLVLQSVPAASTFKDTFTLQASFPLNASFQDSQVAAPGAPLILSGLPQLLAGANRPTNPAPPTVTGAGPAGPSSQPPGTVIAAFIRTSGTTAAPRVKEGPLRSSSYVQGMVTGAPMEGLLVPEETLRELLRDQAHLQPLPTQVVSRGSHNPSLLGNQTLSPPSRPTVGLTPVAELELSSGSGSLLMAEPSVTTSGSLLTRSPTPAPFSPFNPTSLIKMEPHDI
sequence,measurement,setting,value
GTTTGC,binding signal,FLI1,"1.06 fold enrichment (6-mer frequency, TF over GST control)"
same,binding signal,ELK1,"1.11 fold enrichment (6-mer frequency, TF over GST control)"
same,binding signal,GABPA,"1.04 fold enrichment (6-mer frequency, TF over GST control)"
same,binding signal,ELF1,"1.02 fold enrichment (6-mer frequency, TF over GST control)"
same,binding signal,EHF,"1.11 fold enrichment (6-mer frequency, TF over GST control)"
same,binding signal,SPI1,"1.03 fold enrichment (6-mer frequency, TF over GST control)"
same,binding signal,SPIB,"1.07 fold enrichment (6-mer frequency, TF over GST control)"
same,binding signal,ELK3,"1.12 fold enrichment (6-mer frequency, TF over GST control)"
same,binding signal,SPIC,"1.2 fold enrichment (6-mer frequency, TF over GST control)"
same,binding signal,ELF4,"1.15 fold enrichment (6-mer frequency, TF over GST control)"
